APOBEC3A inh – blocks human APOBEC3A ssDNA deamination; actives 0.41% (n = 330,000); recombinant A3A, FAM/TAMRA ssDNA deamination fluorescence; AID 493011; inhibition, % at 20 µM; P31941;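 active means at least 40% inhibition at 20 µM here, with at most 30% in a related deaminase screen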;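 further: plate controls were A3A with DMSO for no effect and wells lacking A3A enzyme for full effect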
Target sequence (P31941 whole entry, looked up): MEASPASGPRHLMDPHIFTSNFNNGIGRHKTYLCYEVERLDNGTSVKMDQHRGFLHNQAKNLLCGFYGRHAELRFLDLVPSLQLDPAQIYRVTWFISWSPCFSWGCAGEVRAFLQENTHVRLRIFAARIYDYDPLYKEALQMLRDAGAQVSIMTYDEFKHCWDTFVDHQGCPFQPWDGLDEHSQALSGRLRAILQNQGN
CR mimetic SO – yeast age-related superoxide inhibition as caloric restriction mimetic. S. cerevisiae aged cells, superoxide DHE fluorescence; stronger effect = lower value. superoxide response (% of plate mean), % at 10 µM. actives 0.18% (n = 330,000). AID 2690;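 active means superoxide response under a set limit, about three screen SD below normal, cut at about 65% in these data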;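 further: yeast aged for seven days with compound at 30 °C before DHE staining; 100% = average MFI of all compound-treated wells on the plate with controls excluded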
ALR inh – human ALR oxidase inhibition via reduced H2O2; P55789; purified ALR, DTT oxidation, H2O2 HRP-luminol luminescence; inhibition, % (no concentration beside the values); actives 3.8% (n = 290,000); AID 485317;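 active means mean replicate inhibition above about 79%, with every replicate also reaching it, limit read from the data; inconclusive means only one of the two criteria met; inactive means mean below limit and not every replicate reaching it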
NRP1-CendR mod – NRP-1/CendR interaction modulation; O14786; FAM-RPARPAR peptide binding to NRP-1, fluorescence polarization; actives 0.85% (n = 360,000); inhibition, % at 25 µM; AID 602438;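 active means inhibition or corrected inhibition above about 18%, plus a signal ratio from 0.5 to 1.5, limit read from the data, passing the limit was not always enough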
M18AAP inhibitor – PfM18AAP enzyme inhibition. recombinant PfM18AAP, H-Glu-NHMec fluorogenic cleavage. inhibition, % at 7.35 µM. actives 1.2% (n = 290,000);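 active means inhibition above the campaign mean inhibition over all tested compounds plus 3 SD, cut at about 28% in these data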;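 further: 0% = plate median of test compound wells and 100% = 2 mM ZnCl2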
APOBEC3G inh – APOBEC3G (human) deaminase inhibition. recombinant A3G, ssDNA deamination FAM/TAMRA fluorescence. inhibition, % at 20 µM. actives 0.28% (n = 330,000);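 active means inhibition of at least 40% at 20 µM, with no more than 30% in the related APOBEC3A deaminase screen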;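 further: plate controls were DMSO wells with A3G for no effect and wells lacking A3G enzyme for full effect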
Target sequence (Q9HC16 whole entry, looked up): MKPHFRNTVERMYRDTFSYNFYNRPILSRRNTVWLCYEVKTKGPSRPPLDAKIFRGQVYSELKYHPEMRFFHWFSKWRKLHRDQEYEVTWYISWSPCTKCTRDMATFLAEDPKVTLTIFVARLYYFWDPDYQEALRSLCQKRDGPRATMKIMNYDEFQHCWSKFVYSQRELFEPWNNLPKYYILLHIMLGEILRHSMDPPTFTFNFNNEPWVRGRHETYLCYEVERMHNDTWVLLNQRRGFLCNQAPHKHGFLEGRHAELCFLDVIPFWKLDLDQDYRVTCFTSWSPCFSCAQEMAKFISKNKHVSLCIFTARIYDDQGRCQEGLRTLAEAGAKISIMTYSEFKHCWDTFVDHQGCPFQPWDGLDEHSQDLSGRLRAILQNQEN
Starred values were filed as active, the others as inactive; ? = inconclusive; · = no result given. The list is not random: actives were taken first. Their share in the collection is about 5.2%.

SMILES	APOBEC3A inh	CR mimetic SO	ALR inh	NRP1-CendR mod	M18AAP inhibitor	APOBEC3G inh
Cc1cc(NC(=O)c2ccoc2C)ccc1Br	-3	103	89*	5	·	-7
Cc1ccc(C(=O)Nc2ccc(Oc3ccc(C(=O)O)c(C(=O)O)c3)cc2)cc1C	2	117	98*	-10	2	1
COC(=O)c1ccc(NC(=O)CSc2nnc(-c3cccnc3)o2)cc1	-4	111	99*	8	·	-12
COc1cc(CNn2cn[nH]c2=S)cc(Cl)c1OCc1ccc(F)cc1	2	86	97*	9	9	-7
COc1ccc2oc(C(=O)OCC(=O)NC3CCS(=O)(=O)C3)c(C)c2c1 (stereo not given)	·	·	·	-10	·	·
O=C(Nc1nncs1)c1ccccc1Br	2	108	-6	-5	-1	-6
CC(NC(=O)COC(=O)c1ccc(N2CCCC2=O)cc1)c1ccc(F)cc1 (stereo not given)	15	109	·	2	·	-5
COc1ccc(CCNC(=O)c2cccc(S(=O)(=O)N3CCCC3)c2)cc1	-4	·	·	2	·	-11
CCOc1ccccc1N(CC(=O)Nc1ccc2c(c1)OCO2)S(C)(=O)=O	3	89	-17	2	-3	2
O=C(N/N=C/c1sc(=O)n(-c2ccccc2)c1Cl)c1ccncc1	-3	122	98*	-100	6	-4
COc1ccc(OCc2nc3ccccc3[nH]2)cc1	-4	105	-1	8	3	-8
COc1ccc(OC)c(CCNC(=O)CS(=O)(=O)Cc2nc(-c3ccccc3Cl)oc2C)c1	-3	92	-8	2	-5	-5
CN(C)S(=O)(=O)N1CCN(c2ccccc2)CC1	0	91	79*	0	-6	-2
COc1ccc(CCOC(=O)c2cccc(NC(C)=O)c2)cc1	0	104	33	-8	-5	-9
NC(=O)c1ccc(NC(=O)CSC2=Nc3ccccc3C3CC=NN23)cc1 (stereo not given)	-1	96	99*	-10	1	-4
CC(C)CNc1c(N)c(=O)oc2ccccc12	-6	113	99*	-11	19	-7
Cn1c(N)c(C(=O)COc2ccc(C#N)cc2)c(=O)n(C)c1=O	5	102	-12	-4	0	2
CC1CC2(CC(C)(C(=O)CSc3nc4ccccc4s3)OC2=O)C(=O)O1 (stereo not given)	-5	97	98*	2	0	-11
Cc1ccc2nc(-c3ccccn3)cc(C(=O)NC(C)C(C)(C)C)c2c1 (stereo not given)	-5	119	·	-17	-6	-5
COc1ccc(N2CCN(C(=O)CSc3ccc(C)cc3)CC2)cc1	-5	99	0	-3	1	-6
Cc1ccc(Nc2c(-c3ccc(C)o3)nc3cnccn23)cc1	1	81	·	-17	-37	19
O=C(Nc1cccc2ccccc12)c1csc(COCCO)n1	·	·	·	-10	·	·
O=C(NCC(c1ccco1)N1CCCCC1)C(c1ccccc1)c1ccccc1 (stereo not given)	-6	94	94*	8	-5	-7
Cc1nc2c3ccccc3nc(NNC(=O)CCC(=O)NC3CCCC3)n2n1	6	84	79*	11	15	-6
COC(=O)c1ccc(NC(=O)CN2CCN(c3ccccc3)CC2)cc1	0	95	92*	16	-3	-5
SMILES	APOBEC3A inh	CR mimetic SO	ALR inh	NRP1-CendR mod	M18AAP inhibitor	APOBEC3G inh
O=C(NNc1c(F)c(F)cc(F)c1F)c1ccc(Cl)nc1	3	105	96*	5	11	12
COc1cc(NS(=O)(=O)c2ccc(NC(=S)NC(=O)COc3ccccc3OC)cc2)nc(OC)n1	3	102	9	-14	5	11
O=C(NCCN1CCNC1=O)C1CCC(=O)N(CCc2ccc(Cl)cc2)C1 (stereo not given)	4	·	·	1	-3	5
Cn1ccnc1SCC(=O)Nc1ccc(Oc2ccccc2)cc1	-2	97	99*	11	7	-4
CCOC(=O)C1C(=O)C=C(c2ccc(NS(C)(=O)=O)cc2)CC1c1ccco1 (stereo not given)	3	98	4	-11	-4	-3
CCNC(=S)N/N=C/c1cn(Cc2ccc(F)cc2)c2ccccc12	-4	94	-9	1	-6	-13
O=C(NNc1ccccn1)C(=O)NNS(=O)(=O)c1ccc(F)cc1	-5	95	99*	-16	21	-8
COc1ccc(CC(=O)NCCc2ccc(OC)c(OC)c2)cc1	-2	85	-29	-4	-9	-7
CCS(=O)(=O)c1ccc(C=NNc2nc3ccccc3o2)cc1	·	·	·	18*	·	·
Cc1ccc(NC2CCCN(C(=O)c3cccc(-c4ncc[nH]4)c3)C2)cc1C (stereo not given)	17	85	97*	11	1	13
Nc1nc(NCCc2ccccc2)nc(NCc2ccccc2)c1[N+](=O)[O-]	-7	98	-3	-2	4	-7
O=C(CSc1ncnc2ccccc12)Nc1cccc(S(=O)(=O)N2CCOCC2)c1	1	99	98*	-43	5	-5
C=CCNC(=S)NNC(=O)c1ccc(OCCC)cc1	-2	104	33	7	12	-5
COc1ccc(OCC(O)CNC(=O)Nc2ccccc2)cc1 (stereo not given)	0	92	0	-5	2	-1
CC(C(=O)N1CCCCC1)N(C)CC(=O)Nc1cccc(F)c1 (stereo not given)	0	106	0	·	·	-2
Cc1ccccc1C(=O)NNC(=S)NC(=O)c1ccccc1	6	159	98*	-6	21	2
O=C(CSC1=NCCN1)Nc1cccc(C(F)(F)F)c1	0	114	100*	-3	9	-3
O=C(O)CSc1ccn(Cc2ccccc2)c1	·	·	·	-5	·	·
C=CCN=c1scc(-c2ccccc2)n1/N=C/c1ccccn1	-4	93	28	-4	2	-4
